For 21 molecules, growth inhibition results are on record in PubChem BioAssay (NCI).

Assay [1] is described as follows: NCI Yeast Anticancer Drug Screen. Data for the rad50 strain (AID 155).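 Further: 0% = growth of vehicle-only cultures of the same strain.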 The note with it: S. cerevisiae rad50 strain growth inhibition; at 50.0 µM; hits give high values. In outline:
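Genetically altered yeast (DNA repair pathway); compound treatment; growth inhibition vs vehicle ctrl.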

The nature of assay [2]: NCI Yeast Anticancer Drug Screen. Data for the mec2-1 strain (AID 157). To be noted: S. cerevisiae mec2-1 strain, at 50.0 µM, hits give high values. In outline: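 Strain: mec2-1 (DNA repair/cell cycle alteration). Compound exposure, then growth measured; inhibition expressed relative to vehicle.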
Assay [3] is described as follows: NCI Yeast Anticancer Drug Screen. Data for the sgs1 mgt1 strain (AID 161).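 Further: 0% = growth of cultures given vehicle only.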 To be noted: S. cerevisiae sgs1 mgt1 strain, at 50.0 µM, hits give high values. The gist of the method: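 Test agents were incubated with a DNA-repair-mutant yeast strain. Growth was then read and compared against vehicle-treated controls.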
Assay [4] can be described thus: NCI Yeast Anticancer Drug Screen. Data for the cln2 rad14 strain (AID 165).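 Further: 0% = growth equal to vehicle treated cultures.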 The note with it: S. cerevisiae cln2 rad14 strain, at 50.0 µM, hits give high values. In outline:
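Compounds are applied to the cln2 rad14 yeast strain, and growth is then compared with that of vehicle-treated cultures to give inhibition.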

Assay [5] can be described thus: NCI Yeast Anticancer Drug Screen. Data for the bub3 strain (AID 167). The note with it: S. cerevisiae bub3 mutant strain, at 50.0 µM, hits give high values. In outline: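 Yeast carrying a defined mutation is treated with each compound, and growth is compared with that of vehicle-exposed cells to give inhibition.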
The nature of assay [6]: NCI Yeast Anticancer Drug Screen. Data for the mlh1 rad18 strain (AID 175). The note with it: S. cerevisiae mlh1 rad18 strain growth inhibition; at 50.0 µM; hits give high values. In outline:
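Read-out is yeast growth inhibition, calculated against vehicle-only controls. The compound was applied to a strain engineered with DNA damage repair alterations.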

Compounds without any hit were thinned out: in the full panel of roughly 79,000, 15% have a hit. Unmarked numbers belong to inactive results. The source made the active and inactive calls. No stated cut-off is given here; in the data, active means growth inhibition above about 70%; inactive means the rest.

In the case of `Fc1ccc(Cl)c2cccnc12`, the growth inhibition in assay [1] was 2.75%; in assay [2] it was 9.85%; in assay [3], -6%; in assay [4] it was -33.7%; in assay [5] it was 3.95%; in assay [6], 8.1%.

For the molecule `CN1C(=O)/C(=N/N(c2ccccc2)c2ccccc2)c2ccccc21`, the growth inhibition in assay [1] was -5.4%; in assay [2], 26.6%; in assay [3] it was -3.85%; in assay [4] it was -3.55%; in assay [5], 21.2%; in assay [6], 5.5%.

As to `CCOC(=O)NC(=O)c1cn(CCCCCCOC(=O)NCCCCCCNC(=O)OCCCCCCn2cc(C(=O)NC(=O)OCC)c(=O)[nH]c2=O)c(=O)[nH]c1=O`, the growth inhibition in assay [1] was 32%; in assay [2], 14.6%; in assay [3], 27.8%; in assay [4], 28.8%; in assay [5], 13.4%; in assay [6], 28.4%.

In the case of `CC(=O)Oc1ccc(-c2ccccc2)cc1`, the growth inhibition is 23.3% in assay [1]; 20.8% in assay [2]; 16% in assay [3]; 3.1% in assay [4]; 18% in assay [5]; 26.3% in assay [6].

Regarding `c1ccc(-c2nnc3nn4c(-c5ccccc5)cnnc4c3c2-c2ccccc2)cc1`, the growth inhibition is -0.05% in assay [1]; -10.3% in assay [2]; -14.8% in assay [3]; 1.4% in assay [4]; -6.05% in assay [5]; 1.5% in assay [6].

In the case of `C=CCn1c(NCCN(CC)CC)nc2ccc(Cl)cc2c1=O`, the growth inhibition in assay [1] was 47%; in assay [2] it was 6.5%; in assay [3], 31.8%; in assay [4], 0.85%; in assay [5], 11.8%; in assay [6], 19.4%.

For the molecule `O=C1/C(=C/c2ccccc2)CC/C1=C\c1ccccc1`, the growth inhibition in assay [1] was 5.35%; in assay [2], 17.6%; in assay [3], 31.8%; in assay [4], 20.2%; in assay [5], 19.8%; in assay [6], 3.85%.

As for `COc1cc2c(cc1C1=NC(C)(C)CO1)OCO2`, the growth inhibition in assay [1] is -7.35%; in assay [2] it was -18.7%; in assay [3], -28.9%; in assay [4], -0.6%; in assay [5] it was -24.1%; in assay [6], -49.2%.

On to `NC(=O)c1ccc([N+](=O)[O-])cc1`, for which the growth inhibition in assay [1] was 6%; in assay [2], -5.15%; in assay [3], 27.1%; in assay [4], -24.8%; in assay [5] it was -1.4%; in assay [6] it was 15.3%.

Take `O=C(NCCNCCO)N/N=C/c1ccccc1`: the growth inhibition in assay [1] was -0.2%; in assay [2] it was -34.4%; in assay [3] it was -15.9%; in assay [4] it was -7.75%; in assay [5] it was -39%; in assay [6], -0.65%.

On to `CCOC(=O)N1CCN(C(=S)N/N=C(\C)c2cnccn2)CC1`, for which the growth inhibition in assay [1] is 99.3% (active); in assay [2], 99.5% (active); in assay [3] it was 99.5% (active); in assay [4], 99.5% (active); in assay [5] it was 99.5% (active); in assay [6], 99.3% (active).

For `O=C1c2ccccc2C(C(c2ccccc2)c2ccccc2)c2ccccc21`, the growth inhibition is -22% in assay [1]; -18.6% in assay [2]; -28.9% in assay [3]; 8.45% in assay [4]; 5.25% in assay [5]; -14% in assay [6].

`O=C1C2CCCC2C1(c1ccccc1)c1ccccc1` (stereo unspecified): the growth inhibition was -7.25% in assay [1]; 38.6% in assay [2]; 64.2% in assay [3]; -36.4% in assay [4]; 49.9% in assay [5]; 10.8% in assay [6].

For `O=C(N/N=C\c1cccc(O)c1)c1ccncc1`, the growth inhibition is 1.75% in assay [1]; 11.9% in assay [2]; -37.5% in assay [3]; -19.4% in assay [4]; 3% in assay [5]; -1.05% in assay [6].

With `NNC(=O)CCCCCCO`, the growth inhibition in assay [1] is 5.3%; in assay [2], 16.3%; in assay [3], 10.1%; in assay [4], 27.6%; in assay [5], 18.3%; in assay [6], 7.45%.

Take `COC1OC(CN)C(O)C(O)C1O` (stereo unspecified): the growth inhibition in assay [1] was 0.15%; in assay [2], 12.1%; in assay [3], 2.35%; in assay [4], 28.2%; in assay [5] it was 5.7%; in assay [6], 43.2%.

As for `CN(Cc1ccccc1)C(=O)c1ccc(Cl)cc1`, the growth inhibition in assay [1] was -1.35%; in assay [2] it was 3.75%; in assay [3] it was 6.25%; in assay [4], 0.6%; in assay [5], 1.25%; in assay [6], -0.1%.

For `Cc1cccc(NC(=O)c2cccc([N+](=O)[O-])c2C(=O)O)c1C`, the growth inhibition in assay [1] is 4.8%; in assay [2] it was 11.9%; in assay [3], 3.75%; in assay [4] it was -7.15%; in assay [5] it was 25.6%; in assay [6] it was 10.8%.

As to `CSCNC(=O)Nc1ccccc1`, the growth inhibition was 30.4% in assay [1]; 33.9% in assay [2]; 19.1% in assay [3]; 0.25% in assay [4]; 15% in assay [5]; 8.9% in assay [6].

Consider `CCOC(=O)NC(Nc1ccc(C(=O)OCC)cc1)(C(F)(F)F)C(F)(F)F`, for which the growth inhibition is 0.25% in assay [1]; 3.25% in assay [2]; -15.2% in assay [3]; -16% in assay [4]; -13.2% in assay [5]; 0.55% in assay [6].

Turning to `CCCCCCCCSCCCC(=O)O`, the growth inhibition is -16.9% in assay [1]; -22.8% in assay [2]; -10.8% in assay [3]; -11.3% in assay [4]; -27.7% in assay [5]; -29.2% in assay [6].
